SMILES strings stand for the structures. “And” between values parts separate entries of the source, which are not always exact repeats. Equal values may be shown once. Records with an inconclusive call do not appear. More than one record can exist for a structure, and the calls need not agree. The source made the active and inactive calls. Unless noted, the call rests on the fitted dose curve; in most records, active means well fitted curve in the direction sought with a large enough effect; inconclusive means small, poorly fitted or top-dose-only effect, or another doubt; inactive means no such curve, though single readings can be large; an effect the other way counts as inactive or inconclusive.

Test [1] in a line: High-throughput drug toxicity screening in the BPDCN cell line Cal-1 (AID 1224825; call rule not given here). To be noted: Cal-1 BPDCN cell viability, qHTS; at 45.8 µM (top of the series) unless noted. The gist of the method: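 Exponentially growing Cal-1 cells, 500 per well in phenol red-free RPMI with 10% FBS, were exposed to compounds for 48 h at 37 °C, 5% CO2. Viability was read by CellTiter-Glo luminescence and normalised to DMSO (100%) and 9.2 uM bortezomib (0%).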
For orientation: In qHTS, concentration-response curves come from the screen itself.

The nature of test [2]: qHTS assay for measurement of the activity of small molecule inhibitors on Zika virus induced Caspase-3 activity in human iPSC derived neural progenitor cells (hNPCs) (AID 1224857). Further: nearly all actives have a fitted effect of over 65% in size. Further: potency means the concentration at half of the fitted maximal effect. The gist of the method: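 Values are percent inhibition of virus-induced caspase-3/7 signal, scaled between uninfected cells and ZIKV-infected cells. Infection used 2 FFU/cell for 6 h after 1 h compound exposure.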

Test [3] is described as follows: qHTS assay for measurement of the activity of small molecule inhibitors on Zika virus induced Caspase-3 activity in human astrocytoma cells (AID 1224859). Further: potency means the concentration at half of the fitted maximal effect. The procedure, abridged: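 Compound added 1 h pre-infection; ZIKV 2 FFU/cell on SNB-19 cells, 6 h, 37 C/5% CO2. Caspase-Glo 3/7 luminescence; values as % inhibition of ZIKV-induced caspase activity.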
A short description of test [4]: qHTS Screen of the MIPE 4.0 Collection Against Ewings Sarcoma (TC32) (AID 1259256). Further: nearly all actives have a fitted effect of over 45% in size. Further: potency means the concentration at half of the fitted maximal effect. The procedure, abridged:
(§1)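 Compound titrations go onto adherent log-phase cells 4 h after seeding, incubate 48 h at 37C, then CellTiter-Glo luminescence reports viability relative to DMSO and cell-free controls.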

Test [5] is described as follows: qHTS assay to identify small molecule inhibitors of chordoma cells - UCH-1 (AID 1259355). Further: nearly all actives have a fitted effect of over 55% in size. Further: potency means the concentration at half of the fitted maximal effect. The procedure, abridged: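 Luminescent ATP read-out (CellTiter-Glo, 30min at room temperature) measured viability of UCH-1 cells exposed for 48hr to test drugs at 15 concentrations, co-dosed with a five-agent combination of auranofin, camptothecin, doxorubicin, rubitecan and topotecan.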

Test [6] is described as follows: qHTS assay to identify small molecule inhibitors of chordoma cells - UCH-2 (AID 1259356). Further: potency means the concentration at half of the fitted maximal effect.
A short description of test [7]: P-glycoprotein substrates identified in KB-8-5-11 adenocarcinoma cell line, qHTS therapeutic library screen (AID 1346987). Further: nearly all actives have a fitted effect of over 65% in size. Further: potency means the concentration at half of the fitted maximal effect. The gist of the method:
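P-gp-mediated resistance screen: KB-8-5-11 cells treated 72 h with compounds in dose-response. CellTiter-Glo viability.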

The nature of test [8]: NS1 protein of Zika virus - qHTS assay to identify small molecule inhibitors in human HEK 293 cells (AID 1347053). Further: nearly all actives have a fitted effect of over 55% in size. Further: potency means the concentration at half of the fitted maximal effect. The procedure, abridged: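 HEK 293; 20 h pre-culture, 37 C/5% CO2; cpd 1 h pre-infection; ZIKV MR766, MOI = 0.5, 24 h, 37 C; TR-FRET NS1 readout (two anti-NS1 Abs); norm. to no-virus vs infected.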
Test [9] can be described thus: qHTS Screen of the MIPE 4.0 Collection Against Ewings Sarcoma (RDES) (AID 1259252). Further: nearly all actives have a fitted effect of over 35% in size. Further: potency means the concentration at half of the fitted maximal effect. The procedure, abridged:
as §1

Test [10] in a line: P-glycoprotein substrates identified in KB-3-1 adenocarcinoma cell line, qHTS therapeutic library screen (AID 1346986). Further: nearly all actives have a fitted effect of over 60% in size. The gist of the method: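 KB-3-1 parental cells and P-gp-overexpressing KB-8-5-11 (colchicine omitted during assay) plated at 500 cells/well, dosed in dose-response, incubated 72 h at 37 degree C. CellTiter-Glo luminescence read; KB-8-5-11 also tested with tariquidar.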

Test [11] has as its target Atrial natriuretic peptide receptor 1 (Homo sapiens) (UniProt P16066). Briefly: Natriuretic polypeptide receptor (hNpr1) antagonism - Pilot screen (AID 1347049; calls by dose curve;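 further: agonist-evoked cGMP luminescence read 20 min after hNppA addition; on the % scale 0 is the no-effect control and ±100 the full control effect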). The gist of the method:
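HEK293 cells co-expressing hNpr1 and the GloSensor pGS-40F cGMP luciferase sensor were preloaded with 2% GloSensor reagent for 2 h. Compounds were added for 30 min at room temperature, then cells were stimulated with 0.1 nM hNppA for 20 min before luminescence readout.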

Test [12] has as its target Tyrosine-protein phosphatase non-receptor type substrate 1 (Homo sapiens) + Leukocyte surface antigen CD47 (Homo sapiens) (UniProt P78324+Q08722). Briefly: CD47-SIRPalpha protein protein interaction - LANCE assay qHTS validation (AID 1347057; active means well fitted curve in the direction sought with a large enough effect in the signal ratio, with a control signal flat, not every such curve was filed as active; the % refers to the signal ratio; further: 0% is about no effect). The procedure, abridged: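 First, His-tagged CD47 and Eu-labelled anti-His antibody met the compound for 30 min; next, site-specifically biotinylated SIRPalpha was added for 30 min; finally streptavidin-APC was added before reading the TR-FRET ratio.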

Test [13] is described as follows: qHTS Screen of the MIPE 4.0 Collection Against Ewings Sarcoma (EW8) (AID 1259255). Further: nearly all actives have a fitted effect of over 35% in size. Further: potency means the concentration at half of the fitted maximal effect.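 On viability: 100% = DMSO-treated cells and 0% = medium-only wells without cells.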 The gist of the method:
as §1

A short description of test [14]: qHTS Screen of the MIPE 4.0 Collection Against Ewings Sarcoma (TC71) (AID 1259253). Further: nearly all actives have a fitted effect of over 40% in size. Further: potency means the concentration at half of the fitted maximal effect. The gist of the method: as §1
A short description of test [15]: Identifying Small Molecule Inhibitors of Pancreatic Cancer Stem Cells (SN12C, Adherent) (AID 1259358).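 Further: cell survival measured after 48 h of compound exposure.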 The procedure, abridged:
(§2)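 Viability is scored by CellTiter-Glo luminescence 48 h after dosing, expressed as percent activity against vehicle and no-cell references. Spheroid formats rely on cells cultured 14 days in stem cell media beforehand.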

A short description of test [16]: Identifying Small Molecule Inhibitors of Pancreatic Cancer Stem Cells (SN12C, Spheroid) (AID 1259360).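 Further: 100% = DMSO-treated cells and 0% = wells without cells.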 To be noted: Potency: SN12C spheroid viability. The procedure, abridged: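 Monolayer and spheroid cultures are compared. Spheroids form over 14 days in stem cell medium on hydrogel-coated low-attachment plates, then are exposed to compound for 48 h before CellTiter-Glo luminescence.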

A short description of test [17]: Identifying Small Molecule Inhibitors of Pancreatic Cancer Stem Cells (A278, Adherent) (AID 1259361).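 Further: 100% = DMSO-treated cells and 0% = cell-free media-only wells; nearly all actives have a fitted effect of over 35% in size.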 The procedure, abridged: as §2

Sequence of Tyrosine-protein phosphatase non-receptor type substrate 1 (Homo sapiens) + Leukocyte surface antigen CD47 (Homo sapiens) (P78324 whole entry, looked up): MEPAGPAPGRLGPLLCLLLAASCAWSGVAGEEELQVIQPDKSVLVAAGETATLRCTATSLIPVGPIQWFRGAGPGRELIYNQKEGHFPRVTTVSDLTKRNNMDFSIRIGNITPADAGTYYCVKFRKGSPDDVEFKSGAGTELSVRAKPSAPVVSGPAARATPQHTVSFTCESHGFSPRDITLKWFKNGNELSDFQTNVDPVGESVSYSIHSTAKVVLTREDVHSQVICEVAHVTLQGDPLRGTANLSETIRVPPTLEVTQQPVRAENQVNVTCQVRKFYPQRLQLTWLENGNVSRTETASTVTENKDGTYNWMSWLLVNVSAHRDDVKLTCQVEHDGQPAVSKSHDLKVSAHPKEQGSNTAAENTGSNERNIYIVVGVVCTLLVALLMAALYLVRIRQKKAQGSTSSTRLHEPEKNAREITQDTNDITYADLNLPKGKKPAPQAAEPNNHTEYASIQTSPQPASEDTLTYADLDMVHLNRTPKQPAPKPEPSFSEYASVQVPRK
Sequence of Tyrosine-protein phosphatase non-receptor type substrate 1 (Homo sapiens) + Leukocyte surface antigen CD47 (Homo sapiens) (Q08722 whole entry, looked up): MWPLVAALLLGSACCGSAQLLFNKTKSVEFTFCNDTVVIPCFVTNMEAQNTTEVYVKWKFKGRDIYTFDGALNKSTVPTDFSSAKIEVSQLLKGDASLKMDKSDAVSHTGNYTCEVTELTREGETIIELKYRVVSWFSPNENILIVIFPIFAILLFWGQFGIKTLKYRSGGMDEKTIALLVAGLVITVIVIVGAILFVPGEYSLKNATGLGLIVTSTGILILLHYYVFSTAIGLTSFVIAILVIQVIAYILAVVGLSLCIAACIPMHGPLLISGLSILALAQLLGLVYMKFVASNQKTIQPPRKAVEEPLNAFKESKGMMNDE
Sequence of Atrial natriuretic peptide receptor 1 (Homo sapiens) (P16066 whole entry, looked up): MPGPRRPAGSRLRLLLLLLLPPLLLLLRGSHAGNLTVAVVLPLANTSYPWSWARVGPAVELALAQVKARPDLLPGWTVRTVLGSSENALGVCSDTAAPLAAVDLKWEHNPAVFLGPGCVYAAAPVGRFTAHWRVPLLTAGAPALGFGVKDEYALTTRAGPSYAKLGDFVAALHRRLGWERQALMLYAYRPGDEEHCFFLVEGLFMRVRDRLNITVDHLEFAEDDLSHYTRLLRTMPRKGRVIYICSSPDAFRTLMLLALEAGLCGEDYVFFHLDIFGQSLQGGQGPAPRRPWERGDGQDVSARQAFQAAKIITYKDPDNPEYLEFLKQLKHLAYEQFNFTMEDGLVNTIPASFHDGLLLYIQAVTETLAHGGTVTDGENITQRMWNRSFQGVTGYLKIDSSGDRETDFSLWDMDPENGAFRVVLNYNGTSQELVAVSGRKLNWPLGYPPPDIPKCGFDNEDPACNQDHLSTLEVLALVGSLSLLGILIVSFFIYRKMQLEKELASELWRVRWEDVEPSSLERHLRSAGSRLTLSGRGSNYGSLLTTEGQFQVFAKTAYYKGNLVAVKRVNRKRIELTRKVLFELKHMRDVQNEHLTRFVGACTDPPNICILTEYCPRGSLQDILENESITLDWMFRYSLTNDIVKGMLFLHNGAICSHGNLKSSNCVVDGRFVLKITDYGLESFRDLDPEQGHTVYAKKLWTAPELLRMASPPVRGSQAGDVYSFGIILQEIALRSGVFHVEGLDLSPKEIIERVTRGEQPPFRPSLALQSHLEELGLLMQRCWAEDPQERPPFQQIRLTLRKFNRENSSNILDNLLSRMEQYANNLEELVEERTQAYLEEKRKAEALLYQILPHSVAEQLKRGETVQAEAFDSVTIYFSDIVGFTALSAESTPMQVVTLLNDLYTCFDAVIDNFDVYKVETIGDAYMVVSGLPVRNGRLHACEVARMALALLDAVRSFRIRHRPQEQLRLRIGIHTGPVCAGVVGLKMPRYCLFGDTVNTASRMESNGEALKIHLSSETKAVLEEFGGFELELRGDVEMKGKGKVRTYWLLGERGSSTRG

On to `Cc1cc(=O)c2c(O)c3c(O)cc(=O)c4c3c3c(cc(O)c1c23)C(C)(C)C=4O`, for which, in test [1], the viability (% of control) was 94.6%. For the same compound, the Potency result in [2], in test [3], in test [4] and in [8] was “inactive” in each case. Moreover, the Potency in test [5] was 6.31 µM (active); in test [6], 6.51 µM (active); in test [7], 1.46 µM (active) and 4.69 µM (active).
Consider `Nc1ncn([C@H]2C[C@H](O)[C@@H](CO)O2)c(=O)n1`, for which, in test [1], the viability (% of control) was determined as 47.1%. The Potency result in test [2], in test [3], in test [5], in test [6], in test [10] and in [7] was “inactive” each time. For the same compound, in test [8], the Potency entry is “inactive”. Further, in test [9], the Potency is 0.418 µM (active).
For `CC(=O)N1CCN(c2ccc(OC[C@H]3CO[C@](Cn4ccnc4)(c4ccc(Cl)cc4Cl)O3)cc2)CC1`, the viability (% of control) in test [1] is 22.2%. Also, the Potency result in [2], in test [3], in [5], in test [6] and in [11] was “inactive” throughout. In addition, in test [9], the Potency is 16.6 µM (active). Also, the result in [12] was inactive.
`CNC[C@H](O)c1ccc(O)c(O)c1`: in test [1], the viability (% of control) was 79.5% [at 92.2 µM]. Besides, the Potency entry in test [2], in test [3], in [6], in [11] and in [8] was “inactive” throughout. Further, the Potency in [9] was 42.9 µM (active); in test [4], 38.2 µM (active). The outcome in [12] was inactive.
For `Cc1nc(-c2ccc(OCC(C)C)c(C#N)c2)sc1C(=O)O`, the viability (% of control) in [1] was found to be 105%. For the same compound, the Potency in test [2] was 5.26 µM (active) and inactive; in test [3], 4.18 µM (active). In addition, the Potency result in test [9], in test [13], in test [4], in test [7] and in [8] was “inactive” in each case.
As to `CCOC(=O)C(C)Oc1cccc2c(=O)n(CC(=O)Nc3ccc4c(c3)OCCO4)ccc12` (configuration not stated), the viability (% of control) in test [1] is 88%. In addition, the Potency result in test [2], in test [3], in test [14], in test [15], in test [16] and in [10] was “inactive” in each case. Besides, the Potency result in test [7] and in [11] was “inactive” in each case. The Potency in test [13] is 2.64 µM (active); in test [4], 3.32 µM (active). The result in test [12] was inactive.
For the compound `CCN(CCO)CCCC(C)Nc1ccnc2cc(Cl)ccc12` (configuration not stated), in test [1], the viability (% of control) was 8.28%. For the same compound, the Potency entry in test [2], in test [3], in test [5], in test [6], in test [15] and in test [7] was “inactive” each time. For the same compound, the Potency result in test [8] is “inactive”. For the same compound, the Potency in test [4] is 23.5 µM (active). The IC50 (viability decrease) entry in [17] was “inactive”.
Consider `Cc1c(C(=O)NN2CCCCC2)nn(-c2ccc(Cl)cc2Cl)c1-c1ccc(Cl)cc1`, for which, in test [1], the viability (% of control) came to 13.1%. Also, the Potency entry in test [2], in test [3] and in test [6] was “inactive” each time. In addition, the Potency was 23.5 µM (active) in [14]; 26.4 µM (active) in test [13]; 26.4 µM (active) in test [4]; 20.6 µM (active) in test [7]; 18.7 µM (active) in [8].
On to `CC[C@]1(O)C[C@H]2CN(CCc3c([nH]c4ccccc34)[C@@](C(=O)OC)(c3cc4c(cc3OC)N(C=O)[C@H]3[C@@](O)(C(=O)OC)[C@H](OC(C)=O)[C@]5(CC)C=CCN6CC[C@]43[C@@H]65)C2)C1`, for which the viability (% of control) in test [1] came to 10.9%. The Potency result in [2], in test [3], in test [4] and in test [6] was “inactive” throughout. Also, the Potency is 0.224 µM (active) in test [5]; 1.05 µM (active) in test [7]; 1.18 µM (active) and inactive in test [8].
Take `Nc1nc(N)c(N=O)c(OCC2CCCCC2)n1`: the viability (% of control) in test [1] is 15.6%. Moreover, the Potency result in test [2], in test [3], in test [11] and in test [8] was “inactive” in each case. Moreover, the Potency in [9] was 14.8 µM (active); in [13] it was 18.7 µM (active); in [4], 9.35 µM (active).
`CC(C)c1nc(CN(C)C(=O)N[C@H](C(=O)N[C@@H](Cc2ccccc2)C[C@H](O)[C@H](Cc2ccccc2)NC(=O)OCc2cncs2)C(C)C)cs1`: in [1], the viability (% of control) was found to be 94.9%. The Potency entry in test [2], in test [3], in [9], in test [7] and in [8] was “inactive” throughout. Besides, the Potency in test [13] was 16.6 µM (active); in test [4], 14.8 µM (active).

The values are drawn from PubChem BioAssay (NCATS).
